Only some compounds are listed: those with a hit (about 4.8% of all), similar ones and a draw of the others.
USP2a block: inhibitors of human ubiquitin-specific protease USP2a. Potency, µM (highest dose often 38.3 µM), for inactives: top-dose activity change, negative = inhibition, usual class: inhibitors. O75604. actives 0.01% (n = 330,000). USP2 core, Ub-CHOP2 coupled fluorogenic reporter, 485/531. AID 463254;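 note: potency is the fitted concentration of half-maximal effect; plate controls were DMSO wells for no effect and full inhibition by NEM control for full effect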
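Cell-free coupled assay: 10nM USP2 core preincubated 30min RT with compound in Tris-HCl pH 8.0/CaCl2/CHAPS buffer, then 25nM Ub-CHOP2 and 25nM reporter substrate; fluorescence (Ex 485/Em 531) read after 60min RT, normalized to NEM inhibition, concentration-response curves fitted.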
IL1B secr inh: blocks inflammasome-driven IL-1 beta release | THP-1 LPS/ATP IL-1B secretion, AlphaLISA, 16 h; active compounds read low | activity change, % at 57.5 µM | actives 4.7% (n = 360,000) | AID 743279; in the data active = activity change below about -50%; inconclusive = mostly about -30% to -49%; note: % is set by controls: 0 for no effect and ±100 for the full control effect
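Secreted IL-1B measured by AlphaLISA bead assay after 16 h compound exposure of THP-1 cells; compounds (final up to 57.5 uM) added 1 h before LPS (250 ng/mL) and ATP (1.25 mM) stimulation; lower signal means less secretion.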
ATXN viability: reduces viability in counter-screen for ATXN expression inhibitors; actives 0.49% (n = 400,000); Potency, µM (series often up to 56.7 µM), usual class: cytotoxic; S2 cells (HEK-293 line with an ATXN2-luciferase reporter) viability, CellTiter-Fluor protease fluorescence, 24 h; note: potency is the fitted concentration of half-maximal effect; nearly all actives have a fitted effect of over 40% in size
USP1 inh: blocks the human USP1/UAF1 deubiquitinase complex. actives 0.23% (n = 390,000). recombinant USP1/UAF1, Ub-Rhodamine cleavage fluorescence. O94782. Potency, µM (doses to about 57.1 µM), for inactives: top-dose activity change, negative = inhibition, usual class: inhibitors; note: potency is the fitted concentration of half-maximal effect; % is set by controls: 0 for no effect and ±100 for the full control effect; nearly all actives have a fitted effect of over 60% in size
Target sequence (O94782 whole entry, looked up): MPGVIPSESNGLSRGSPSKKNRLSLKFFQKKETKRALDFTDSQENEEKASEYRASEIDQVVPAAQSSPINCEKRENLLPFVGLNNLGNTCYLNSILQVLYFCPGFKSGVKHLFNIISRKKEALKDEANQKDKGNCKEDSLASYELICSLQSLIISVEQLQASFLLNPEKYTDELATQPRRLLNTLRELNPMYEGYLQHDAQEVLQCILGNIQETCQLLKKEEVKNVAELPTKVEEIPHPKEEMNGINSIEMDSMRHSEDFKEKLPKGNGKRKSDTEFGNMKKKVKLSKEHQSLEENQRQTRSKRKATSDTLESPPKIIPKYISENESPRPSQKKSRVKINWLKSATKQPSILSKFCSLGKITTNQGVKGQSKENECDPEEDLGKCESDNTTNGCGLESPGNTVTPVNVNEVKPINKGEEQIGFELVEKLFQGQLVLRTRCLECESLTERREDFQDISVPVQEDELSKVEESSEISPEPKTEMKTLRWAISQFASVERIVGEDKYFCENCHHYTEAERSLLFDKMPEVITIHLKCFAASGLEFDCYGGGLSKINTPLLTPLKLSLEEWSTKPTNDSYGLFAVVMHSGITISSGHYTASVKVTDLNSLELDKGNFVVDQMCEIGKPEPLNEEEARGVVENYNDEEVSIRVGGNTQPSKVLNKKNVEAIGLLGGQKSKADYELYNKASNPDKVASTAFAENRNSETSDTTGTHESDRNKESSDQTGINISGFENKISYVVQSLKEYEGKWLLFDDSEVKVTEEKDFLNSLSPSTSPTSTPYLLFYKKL
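1 nM enzyme complex + cpd, 15 min RT; start with Ub-Rho 150nM final; kinetic fluorescence ex 480/em 540, 6 reads q60 s. Buffer 50mM HEPES pH 7.8, 0.5mM EDTA, 0.1 mg/ml BSA, 1mM TCEP, 0.01% Tween-20.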
ATXN2 expr inh: reduces ATXN2 reporter expression in HEK-293 cells | HEK-293 ATXN2-luciferase reporter, luminescence, 24 h | Potency, µM (titrated, usually from 57 µM), for inactives: top-dose activity change, negative = inhibition, usual class: inhibitors | actives 0.72% (n = 360,000) | AID 1745845; note: potency is the fitted concentration of half-maximal effect; % is set by controls: 0 for no effect and ±100 for the full control effect; nearly all actives have a fitted effect of over 55% in size
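qHTS (up to 57 uM final) was run with 24 h compound exposure of reporter cells at 37 °C. Each well was multiplexed: SteadyGlo luminescence measured ATXN2-luciferase expression after a fluorogenic Gly-Phe-AFC viability readout (25 uM final).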
Numbers without * were called inactive; i = inactive; ? = inconclusive; . = not tested or not shown; [ ] = dose if it differs, or a comment. Unless noted, calls come from the whole dose curve; as a rule, active = well fitted curve in the direction sought with a large enough effect; inconclusive = small, poorly fitted or top-dose-only effect, or another doubt; inactive = no such curve, though single readings can be large; an effect the other way counts as inactive or inconclusive.

SMILES | USP2a block | IL1B secr inh | ATXN viability | USP1 inh | ATXN2 expr inh
O=C(NN1C(=O)c2ccccc2NC1c1ccc([N+](=O)[O-])o1)c1ccc([N+](=O)[O-])cc1 (stereo not drawn) | -7.2% | -103.8* | ? | -26.7% | -25.7%
CC(C)C[C@H]1CN(CCCC[C@@H]2CNC(=O)C(=O)N2CC2CCCCC2)C(=O)C(=O)N1CC1CCCCC1 | . | -4.0 | i | . | 6.9%
Cc1ccc2ccccc2c1NC(=O)c1ccco1 | 6.5% | 12.9 | i | -10.5% | .
COc1cccc(N2CCN(c3c(C#N)c(C(F)(F)F)nn3C)CC2)c1 | 1.4% | -50.6* | i | -2.2% | 2.3%
COc1cccc(CNS(=O)(=O)c2ccc3c(c2)CC(C)N3C(=O)C2CC2)c1 (stereo not drawn) | 3.2% | 2.0 | i | -7.0% | -18.6%
COc1ccccc1NS(=O)(=O)c1cc(N2Cc3ccccc3C2=N)ccc1N1CCOCC1 | 1.1% | -95.9* | ? | -1.0% | -16.3%
Cc1ccccc1C(=O)N/N=C/c1ccc([N+](=O)[O-])s1 | 2.3% | -64.7* | ? | -29.3% | 7.94µM*
CN1C(=S)SC(C)(C)C1N(O)C(=O)Nc1ccc(Cl)cc1 (stereo not drawn) | 0.2% | -21.7 | i | -19.8% | -9.7%
COc1cc(=O)n2c(c1C(=O)N(C)Cc1cscn1)CCN(C(=O)c1cccc(C)c1C)CC2 | . | . | i | . | .
CC(C)(C)[C@H](NC(=O)c1ccc(N)c(Cl)c1)C(=O)N1CCC[C@@H]1C(=O)N[C@H](C#N)CC(=O)O | . | . | . | . | -1.7%[5.55 µM]
CC(C)Nc1nc(NC2CCCC2)nc(N2CCOCC2)n1 | -1.3% | -99.3* | ? | -23.7% | -11.3%
COC(=O)c1cccc(NC(=S)Nc2ccccc2Cl)c1 | 0.0% | 1.0 | i | -14.3% | 4.8%
CCN(CC(=O)Nc1c(F)cccc1F)C(=O)CCCSc1nc2ccccc2[nH]1 | . | -11.9 | i | -6.7% | .
Cc1cc(C)cc(NC(=S)N(CCN2CCCCC2)Cc2ccco2)c1 | 1.0% | -12.2 | i | 1.3% | -24.7%
Cc1ccc(S(=O)(=O)N2CCC(C(=O)Nc3ncccc3O)CC2)cc1 | 1.5% | 44.7 | i | -4.1% | -12.1%
COc1cc(OC)nc(Nc2nc(C(N)c3ccccc3)cs2)n1 (stereo not drawn) | . | -56.2* | i | . | 8.9%
CS(=O)(=O)c1nc(-c2ccccc2)cc(-c2ccccc2)c1C#N | 1.2% | -56.4* | . | -13.1% | ?
CCN(C(=O)CSc1nc(-c2cccs2)nc2ccccc12)C1CCS(=O)(=O)C1 (stereo not drawn) | 3.4% | -93.2* | i | -0.5% | 5.9%
CCc1nc2c(OCc3ccc(Cl)cc3)cccn2c1N(C)C(=O)c1ccco1 | . | -62.5* | ? | . | ?
CCc1nc2c(OCc3ccccc3C)cccn2c1N(C)C(=O)C1CC1 | . | -1.2 | i | . | 0.3%
COc1ccc(NC(=O)Nc2cccs2)cc1Cl | 1.9% | -52.4* | i | -16.5% | .
O=C(Nc1ccc(OC(F)(F)F)cc1)Nc1cccnc1 | -1.2% | 43.2 | i | -28.0% | .
CC(C)(C)c1ccc(S(=O)(=O)N2CCC(CO)(CC3CCCCO3)CC2)cc1 (stereo not drawn) | -9.2% | -71.8* | i | -16.2% | -9.9%
CCN(CC(=O)Nc1ccc(N2CCOCC2)cc1)C(=O)c1ccc(C(F)(F)F)cc1 | 2.5% | -57.3* | i | -8.2% | ?
O=C(/C=C/c1cccnc1)c1ccccc1O | 0.5% | -2.3 | i | -13.7% | .
SMILES | USP2a block | IL1B secr inh | ATXN viability | USP1 inh | ATXN2 expr inh
COC(=O)c1nnn(CC(=O)NC(=O)Nc2ccccc2)c1C(=O)OC | 2.1% | -70.1* | i | -2.0% | -10.7%
NC(=O)c1cccc(-c2cnc(N)c(C(=O)c3cccnc3)n2)c1 | . | -95.0* | ? | -7.5% | -38.8%
CCN(c1ccccc1)S(=O)(=O)c1ccc(Cl)c(NC(=O)CN(C)C2CCN(C)CC2)c1 | 2.8% | -54.6* | i | -16.1% | -18.1%
O=C(Cn1sc2ccccc2c1=O)NC12CC3CC(CC(C3)C1)C2 | 0.8% | -99.2* | ? | -5.0% | -32.6%
Cc1ccc(NC(=O)COc2ccc(Cl)cc2Cl)cc1S(=O)(=O)N1CCOCC1 | -12.3% | -56.6* | i | -11.9% | -7.6%
CCC(c1nnnn1CCOC)N(Cc1ccc(C)cc1)Cc1cc2cc(OC)ccc2[nH]c1=O (stereo not drawn) | -0.8% | -26.6 | i | -20.5% | -21.3%
COc1ccccc1OCCCCNCCO | 1.2% | 9.3 | i | -9.8% | -6.0%
Cc1cccc(-c2noc(CCC(=O)NCc3ccco3)n2)c1 | -0.2% | 1.8 | i | -7.7% | 1.1%
CCC[C@H]1CN(Cc2ccccc2)C(=O)[C@@H]1CC(=O)NC | . | -9.2 | ? | ? | 4.4%
O=C(CSc1ncnc2c1nnn2Cc1ccccc1)NC1CCCCC1 | 2.6% | -94.8* | ? | -21.1% | -26.9%
COc1ccc(N2CCN(C(=O)Cc3ccc(Cl)cc3)CC2)cc1 | -1.6% | -14.9 | i | -23.4% | -9.8%
Cc1nc2cc(NC(=O)C3CC34CCN(Cc3ccc(O)c(Cl)c3)CC4)ccc2s1 (stereo not drawn) | . | . | i | . | .
c1ccc(-c2nc(-n3ccnc3)nc(-n3ccnc3)n2)cc1 | -0.2% | -84.2* | . | -18.8% | .
CCc1nc(NCCCn2ccnc2)c2oc3ccccc3c2n1 | -0.9% | -17.5 | i | -24.5% | -4.0%
CC(C)(C)C(=O)Nc1c2c(nn1-c1ccccc1)CSC2 | 3.6% | 9.0 | i | -22.6% | .
COc1ccc(CNS(=O)(=O)c2ccc3c(c2)CC(C)N3C(=O)C2CC2)cc1 (stereo not drawn) | -0.8% | -64.9* | i | -21.6% | -19.7%
Cc1sc2cc3c(c(C(=O)c4ccccc4)[n+]2c1C)-c1cccc2cccc-3c12 | 0.0% | -96.6* | ? | -10.9% | 10.6µM*
CC(=O)Oc1ccc(CC(C(=O)O)N2C(=O)c3ccccc3C2=O)cc1 (stereo not drawn) | -2.4% | 45.7 | i | -3.1% | 0.0%
Cc1ccc(NC(=O)CSc2nc(=O)n(CCN(C)C)c3c2CCCC3)cc1Cl | -0.5% | -87.3* | i | -2.6% | -22.7%
Cc1cc(C(=O)c2ccc(Cl)cc2)c(NC(=O)CCl)s1 | 2.4% | -116.9* | . | -29.0% | ?
COc1ccc(CC(N)c2csc(Nc3nccc(C(F)(F)F)n3)n2)cc1 (stereo not drawn) | . | -55.9* | i | . | ?
